Results published in PubChem BioAssay (NCATS).
Records with an inconclusive call do not appear. Calls of active or inactive are those of the source. Unless noted, the call rests on the fitted dose curve; in most records, active means well fitted curve in the direction sought with a large enough effect; inconclusive means small, poorly fitted or top-dose-only effect, or another doubt; inactive means no such curve, though single readings can be large; an effect the other way counts as inactive or inconclusive.

Legend:
[1] = molecular target: DNA repair nuclease/redox regulator APEX1 (Homo sapiens) (UniProt P27695); test: qHTS Validation Assay for Inhibitors of the Human Apurinic/apyrimidinic Endonuclease 1 (APE1) (AID 1705;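 further: TAMRA fluorescence gain over two minutes as APE1 cuts a quenched THF abasic duplex; series mostly up to about 57 µM; on the % scale 0 is the no-effect control and ±100 the full control effect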)
Summary of the method: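 Substrate: 50 nM final fluorophore/quencher THF-abasic duplex. Enzyme preincubated with compounds 15 min, RT. Progress derived from fluorescence difference, third minus first kinetic read.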

[2] = Counterscreen for APE1 Inhibitors: Fluorescent Dye Displacement Validation Assay (AID 1707);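 further: plate controls were ThO with dsDNA and no compound for no effect and ThO without dsDNA for full effect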
Summary of the method: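 Thiazole Orange displacement from dsDNA: 250 nM ThO with 50 nM TAMRA-labelled abasic-site (tetrahydrofuran) duplex in 50 mM Tris-HCl pH7.5, 50mM NaCl, 2 mM MgCl2, 0.01% Tween-20. Loss of endpoint fluorescence (ex 480 nm, em 540 nm) flags DNA binders.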

[3] = qHTS for differential inhibitors of proliferation of Plasmodium falciparum line GB4 (AID 1816); conditions: Potency: Plasmodium falciparum GB4 proliferation inhibition;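 further: parasite growth measured after 72 h incubation; 0% = vehicle DMSO and -100% = reference inhibitor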
[4] = qHTS for differential inhibitors of proliferation of Plasmodium falciparum line 3D7 (AID 1876);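 further: parasite growth measured after three days of culture; 0% = vehicle wells and -100% = reference inhibitor wells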
[5] = qHTS for differential inhibitors of proliferation of Plasmodium falciparum line D10 (AID 1877);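 further: parasites grown with compound for 72 h before DNA staining; plate controls were vehicle wells for no effect and reference inhibitor wells for full effect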
[6] = qHTS for differential inhibitors of proliferation of Plasmodium falciparum line Dd2 (AID 1882); conditions: Potency: Plasmodium falciparum Dd2 proliferation inhibition;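 further: series mostly up to about 29 µM; compound exposure of 72 h on infected erythrocytes; plate controls were DMSO vehicle for no effect and 0.29 µM artemisinin for full effect; nearly all actives have a fitted effect of over 65% in size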
Summary of the method: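 SYBR Green I DNA fluorescence read-out, ex 485/em 535 nm. Signals were normalized to 0.29 uM artemisinin and DMSO wells, then corrected using vehicle-only plates flanking each stack. Parasite growth ran 72 h in erythrocytes before lysis.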

[7] = qHTS for differential inhibitors of proliferation of Plasmodium falciparum line HB3 (AID 1886); conditions: Potency: Plasmodium falciparum HB3 proliferation inhibition;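 further: parasites grown with compound for 72 h before SYBR Green readout; plate controls were vehicle for no effect and reference inhibitor for full effect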
[8] = molecular target: Ferritin light chain (Equus caballus) (UniProt P02791); test: qHTS Validation Assay for Identification of Novel General Anesthetics (AID 2323); further: series mostly up to about 77 µM; on the % scale 0 is the no-effect control and ±100 the full control effect
Summary of the method: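 Normalized fluorescence response, scaled between free 1-AMA and 1-AMA/apoferritin complex, fitted to a four-parameter Hill equation for concentration-effect values. Binding mix: 10 uM horse-spleen apoferritin, 50% saturated 1-AMA in PBS; read 380/535 nm after 10 min.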

[9] = molecular target: ATP-dependent DNA helicase Q1 (Homo sapiens) (UniProt P46063); test: qHTS Validation Assay for Inhibitors of RecQ-Like Dna Helicase 1 (RECQ1) (AID 2353);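 further: plate controls were DMSO vehicle for no effect and enzyme-free control for full effect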
Summary of the method: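 50 nM RECQ1T1 preincubated 15 min with compound in Tris pH 8.0 buffer with MgCl2, DTT, Tween-20 and 2.5 ug/ml poly(dI-dC); started with 200 nM TAMRA/BHQ-2 forked duplex and 2 mM ATP. Unwinding read as fluorescence (525/598 nm), two reads 2 h apart.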

[10] = Quantitative high throughput screen for delayed death inhibitors of the malarial parasite plastid, 96 hour incubation (AID 488745); further: series mostly up to about 29 µM; on the % scale 0 is the no-effect control and ±100 the full control effect; nearly all actives have a fitted effect of over 70% in size
Summary of the method: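 P. falciparum carrying an integrated firefly luciferase reporter, grown in erythrocytes (2% hematocrit, 0.1% parasitemia final) in RPMI 1640/0.5% Albumax, was exposed to compound for 96 h (two generations) at 37 C, 5% CO2. Luminescence decrease indicated growth inhibition.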

[11] = Quantitative high throughput screen for delayed death inhibitors of the malarial parasite plastid, 48 hour incubation (AID 488752); further: on the % scale 0 is the no-effect control and ±100 the full control effect; nearly all actives have a fitted effect of over 65% in size
Summary of the method: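 Erythrocytes infected with P. falciparum carrying an integrated firefly luciferase reporter (2% hematocrit, 0.1% parasitemia final) were exposed to compounds in RPMI 1640/0.5% Albumax for 48 h at 37 C, 5% CO2. Growth inhibition was scored as reduced luminescence.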

[12] = molecular target: M-phase phosphoprotein 8 (Homo sapiens) (UniProt Q99549); test: qHTS Validation Assay for Inhibitors for MPP8 Chromodomain Interactions with Methylated Histone Tails (AID 488949);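 further: 50 nM MPP8 with 50 nM peptide preformed then compounds added for 30 min; AlphaScreen signal from MPP8 chromodomain bound to biotinylated H3K9me3 peptide; top concentration of the series differs between compounds; on the % scale 0 is the no-effect control and ±100 the full control effect; nearly all actives have a fitted effect of over 55% in size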
Summary of the method: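 Chemiluminescent proximity assay: histidine-tag capture via nickel acceptor beads, biotin peptide via streptavidin donor beads. Protein and peptide each at 50 nM, pH 7.4, with 30 min incubations at room temperature for complex formation, compound exposure and bead binding.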

[13] = molecular target: Transient receptor potential cation channel subfamily V member 1 (Homo sapiens) (UniProt Q8NER1); test: HTS Assay for Compounds that Act as Enhancers of the Vanilloid Receptor 1 (AID 488979); further: 0% is about no effect
Summary of the method: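 TRPV1-expressing cells loaded with Fluo-8 calcium dye; compounds added and calcium influx read kinetically for 3 min (agonist phase), then capsaicin at EC20 added and read 2 min more for enhancement. Fluorescence ex 480/em 520 nm.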

[14] = molecular target: Thyrotropin receptor (Homo sapiens) (UniProt P16473); test: qHTS Assay for Antagonists of the Thyroid Stimulating Hormone Receptor (AID 488980); further: series mostly up to about 58 µM; 0% is about no effect
Summary of the method: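 Inhibition of TSH-stimulated cAMP accumulation was quantified by homogeneous time-resolved FRET in TSHR-transfected HEK293 cells. Agonist: TSH, 4 nM final (EC80).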

[15] = molecular target: Thyrotropin-releasing hormone receptor (Homo sapiens) (UniProt P34981); test: qHTS for Small Molecule Agonists and Allosteric Enhancers of Human TRH Receptor: Validation Screen for Agonists (AID 493127;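 active means calcium activation more than 3 SD above the typical response in the agonist read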;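 further: intracellular calcium rise by fluo-8 fluorescence before TRH EC20 addition; 0% is about no effect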); conditions: TRH receptor agonist cell assay; at 2 µM; hits give high values
Summary of the method: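 TRHR-expressing cells were plated overnight in serum-containing medium, then loaded with fluo-8 calcium dye at room temperature for 30 min–1.5 h. After a 10 s baseline, compound was pin-transferred and calcium fluorescence (ex 480/em 530) read kinetically for agonist response.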

[16] = molecular target: Galactokinase (Homo sapiens) (UniProt P51570); test: qHTS Validation Assay for Inhibitors of Human Galactokinase (GALK) (AID 493189); further: 0% is about no effect
Summary of the method: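 Enzyme activity is inferred from ATP consumption: human GALK phosphorylates galactose (100 uM) using 35 uM ATP for 1 h at room temperature, and luciferase-based Kinase-Glo Plus reports unconsumed ATP.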

[17] = Validation screen for small molecules that induce DNA re-replication in SW480 colon adenocarcinoma cells (AID 504364); further: 0% is about no effect
Summary of the method: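 SW480 cells seeded at 250 per well were exposed to compound or DMSO for 48 hr at 37 C, 5% CO2, then stained with Hoechst for 40 min. DNA content per nucleus was imaged (405 nm ex, 500-530 nm em).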

[18] = molecular target: Voltage-gated inwardly rectifying potassium channel KCNH2 (Homo sapiens) (UniProt Q12809); test: qHTS Assay for Small Molecule Inhibitors of the Human hERG Channel Activity (AID 588834);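 further: top concentration of the series differs between compounds; on the % scale 0 is the no-effect control and ±100 the full control effect; lower thallium flux fluorescence means stronger hERG block; nearly all actives have a fitted effect of over 50% in size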
Summary of the method: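 Blockade is seen as reduced FluxOR thallium-flux fluorescence in U2OS cells expressing hERG from a BacMam construct, in Opti-MEM with 2% FCS. Concentration-response data fitted to the Hill equation for AC50.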

[19] = test system: Zika virus NS2B-NS3 protease; test: Primary screen GU AMC qHTS for Zika virus inhibitors (AID 1347154);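 further: 0% = no-inhibitor control and -100% = no-enzyme control; nearly all actives have a fitted effect of over 70% in size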
Summary of the method: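 Unlinked Zika NS2B hydrophilic domain/NS3 protease domain noncovalent complex (25 nM final) in 10 mM Tris-HCl pH 8.0, 0.01% Tween 20, with AMC peptide substrate. Fluorescence (ex 340, em 450 nm) change over 15 min, room temperature; percent inhibition fitted to 4-parameter Hill equation.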

[20] = Primary qHTS for small molecule stabilizers of the endoplasmic reticulum resident proteome: Secreted ER Calcium Modulated Protein (SERCaMP) assay (AID 1508630); further: on the % scale 0 is the no-effect control and ±100 the full control effect
Summary of the method: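 GLuc-SERCaMP-expressing SH-SY5Y cells, pretreated 16 h with compound, are challenged with thapsigargin to empty ER calcium stores; after 4 h, coelenterazine is added directly to the medium and luminescence is imaged.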

Voltage-gated inwardly rectifying potassium channel KCNH2 (Homo sapiens), sequence (Q12809 whole entry, looked up): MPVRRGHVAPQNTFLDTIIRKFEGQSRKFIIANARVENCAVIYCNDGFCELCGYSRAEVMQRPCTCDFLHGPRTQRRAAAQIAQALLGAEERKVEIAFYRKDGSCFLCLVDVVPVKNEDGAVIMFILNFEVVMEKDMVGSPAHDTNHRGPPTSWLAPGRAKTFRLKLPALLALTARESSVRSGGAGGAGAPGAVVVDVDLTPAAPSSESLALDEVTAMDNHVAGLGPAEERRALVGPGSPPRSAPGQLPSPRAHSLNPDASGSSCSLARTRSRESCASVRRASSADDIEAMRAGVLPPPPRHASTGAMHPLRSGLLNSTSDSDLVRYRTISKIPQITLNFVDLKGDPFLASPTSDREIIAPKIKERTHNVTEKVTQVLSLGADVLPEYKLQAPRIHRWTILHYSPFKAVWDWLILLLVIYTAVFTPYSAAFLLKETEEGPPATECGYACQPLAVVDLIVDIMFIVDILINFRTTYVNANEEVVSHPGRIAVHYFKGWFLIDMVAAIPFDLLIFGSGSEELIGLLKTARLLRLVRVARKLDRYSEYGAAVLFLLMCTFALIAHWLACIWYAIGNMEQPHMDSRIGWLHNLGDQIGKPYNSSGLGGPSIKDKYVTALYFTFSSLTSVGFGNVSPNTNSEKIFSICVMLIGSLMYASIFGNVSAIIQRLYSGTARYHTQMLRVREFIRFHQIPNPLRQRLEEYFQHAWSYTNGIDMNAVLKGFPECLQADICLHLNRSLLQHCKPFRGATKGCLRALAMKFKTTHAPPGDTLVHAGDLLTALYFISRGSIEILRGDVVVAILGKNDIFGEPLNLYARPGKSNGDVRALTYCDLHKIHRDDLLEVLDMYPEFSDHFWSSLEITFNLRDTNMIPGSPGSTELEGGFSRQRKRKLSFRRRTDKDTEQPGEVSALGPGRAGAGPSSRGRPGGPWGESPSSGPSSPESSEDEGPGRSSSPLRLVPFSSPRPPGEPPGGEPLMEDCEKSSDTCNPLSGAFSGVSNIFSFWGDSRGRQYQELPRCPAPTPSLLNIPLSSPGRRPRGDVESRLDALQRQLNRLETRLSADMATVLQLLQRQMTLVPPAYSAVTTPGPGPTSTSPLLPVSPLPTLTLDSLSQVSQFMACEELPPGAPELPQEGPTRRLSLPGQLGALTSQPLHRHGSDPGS
Thyrotropin-releasing hormone receptor (Homo sapiens), sequence (P34981 whole entry, looked up): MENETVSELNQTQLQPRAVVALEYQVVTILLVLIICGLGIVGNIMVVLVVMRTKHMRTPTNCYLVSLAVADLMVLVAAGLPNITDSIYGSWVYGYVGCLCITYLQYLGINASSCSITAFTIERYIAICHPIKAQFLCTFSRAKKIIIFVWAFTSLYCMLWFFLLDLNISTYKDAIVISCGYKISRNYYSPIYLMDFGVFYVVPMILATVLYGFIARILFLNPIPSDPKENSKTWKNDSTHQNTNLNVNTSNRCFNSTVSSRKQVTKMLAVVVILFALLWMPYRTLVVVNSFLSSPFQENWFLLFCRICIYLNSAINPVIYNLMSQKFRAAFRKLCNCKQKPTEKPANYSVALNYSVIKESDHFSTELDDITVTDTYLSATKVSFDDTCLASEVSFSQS
DNA repair nuclease/redox regulator APEX1 (Homo sapiens), sequence (P27695 whole entry, looked up): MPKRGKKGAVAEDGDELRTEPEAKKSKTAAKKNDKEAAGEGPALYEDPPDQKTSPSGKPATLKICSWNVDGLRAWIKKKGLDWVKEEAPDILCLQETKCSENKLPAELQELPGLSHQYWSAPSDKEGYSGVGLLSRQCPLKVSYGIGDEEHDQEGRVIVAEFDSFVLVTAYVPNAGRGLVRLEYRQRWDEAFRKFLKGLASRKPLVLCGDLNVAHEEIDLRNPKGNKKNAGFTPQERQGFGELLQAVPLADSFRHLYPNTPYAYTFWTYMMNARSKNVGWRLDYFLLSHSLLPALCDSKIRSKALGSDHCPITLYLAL
Galactokinase (Homo sapiens), sequence (P51570 whole entry, looked up): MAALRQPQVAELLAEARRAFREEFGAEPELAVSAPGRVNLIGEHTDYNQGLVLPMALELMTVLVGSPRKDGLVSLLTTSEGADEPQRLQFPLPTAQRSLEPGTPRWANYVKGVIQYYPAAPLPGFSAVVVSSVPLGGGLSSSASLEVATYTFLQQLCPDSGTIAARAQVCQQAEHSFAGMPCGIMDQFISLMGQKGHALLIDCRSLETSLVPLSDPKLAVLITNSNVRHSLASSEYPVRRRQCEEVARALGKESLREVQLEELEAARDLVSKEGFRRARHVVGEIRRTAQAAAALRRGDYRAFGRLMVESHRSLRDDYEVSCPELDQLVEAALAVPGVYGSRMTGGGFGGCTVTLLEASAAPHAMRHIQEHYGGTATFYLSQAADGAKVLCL
M-phase phosphoprotein 8 (Homo sapiens), sequence (Q99549 whole entry, looked up): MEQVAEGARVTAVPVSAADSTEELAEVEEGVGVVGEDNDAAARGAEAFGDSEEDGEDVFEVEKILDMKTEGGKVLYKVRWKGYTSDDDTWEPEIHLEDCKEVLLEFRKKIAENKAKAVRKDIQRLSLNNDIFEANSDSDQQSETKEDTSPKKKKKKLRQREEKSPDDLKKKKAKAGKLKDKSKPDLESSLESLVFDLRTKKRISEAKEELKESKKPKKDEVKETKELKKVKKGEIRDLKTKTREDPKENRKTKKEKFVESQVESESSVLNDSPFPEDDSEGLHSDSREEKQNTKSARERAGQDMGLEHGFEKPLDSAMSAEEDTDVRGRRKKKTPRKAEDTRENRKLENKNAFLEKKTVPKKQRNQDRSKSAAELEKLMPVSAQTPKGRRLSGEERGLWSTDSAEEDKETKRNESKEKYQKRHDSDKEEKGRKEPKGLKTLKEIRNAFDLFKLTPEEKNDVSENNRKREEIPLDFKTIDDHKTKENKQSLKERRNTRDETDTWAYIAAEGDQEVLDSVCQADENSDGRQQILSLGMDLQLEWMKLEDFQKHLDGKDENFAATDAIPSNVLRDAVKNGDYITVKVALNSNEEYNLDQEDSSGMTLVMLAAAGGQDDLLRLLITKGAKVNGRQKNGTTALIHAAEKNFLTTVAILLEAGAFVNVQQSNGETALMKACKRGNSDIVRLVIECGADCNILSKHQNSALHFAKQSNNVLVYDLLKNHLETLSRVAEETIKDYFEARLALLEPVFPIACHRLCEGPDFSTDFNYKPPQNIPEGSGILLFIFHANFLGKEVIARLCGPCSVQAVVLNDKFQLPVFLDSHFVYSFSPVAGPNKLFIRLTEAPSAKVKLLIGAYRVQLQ
Transient receptor potential cation channel subfamily V member 1 (Homo sapiens), sequence (Q8NER1 whole entry, looked up): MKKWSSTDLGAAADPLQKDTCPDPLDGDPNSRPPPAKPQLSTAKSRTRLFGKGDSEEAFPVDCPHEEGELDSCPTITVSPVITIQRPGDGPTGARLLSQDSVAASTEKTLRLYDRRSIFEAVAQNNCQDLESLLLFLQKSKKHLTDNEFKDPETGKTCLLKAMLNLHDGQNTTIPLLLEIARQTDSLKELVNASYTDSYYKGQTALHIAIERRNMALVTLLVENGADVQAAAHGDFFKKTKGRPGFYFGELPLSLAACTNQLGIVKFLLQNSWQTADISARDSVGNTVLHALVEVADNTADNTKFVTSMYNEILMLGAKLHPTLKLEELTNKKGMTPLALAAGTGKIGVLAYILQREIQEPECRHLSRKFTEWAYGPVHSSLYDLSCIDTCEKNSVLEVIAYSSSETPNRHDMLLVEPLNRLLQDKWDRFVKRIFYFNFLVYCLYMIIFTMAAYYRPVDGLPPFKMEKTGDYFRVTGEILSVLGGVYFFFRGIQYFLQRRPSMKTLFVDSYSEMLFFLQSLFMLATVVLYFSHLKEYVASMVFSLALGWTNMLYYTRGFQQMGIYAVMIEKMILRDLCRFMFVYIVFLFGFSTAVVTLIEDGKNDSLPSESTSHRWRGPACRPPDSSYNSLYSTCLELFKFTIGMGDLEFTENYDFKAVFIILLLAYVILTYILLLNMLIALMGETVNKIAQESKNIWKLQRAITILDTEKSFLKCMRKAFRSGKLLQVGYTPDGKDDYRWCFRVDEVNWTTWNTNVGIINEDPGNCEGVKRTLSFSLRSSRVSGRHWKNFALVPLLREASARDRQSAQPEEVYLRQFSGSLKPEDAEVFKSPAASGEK
Thyrotropin receptor (Homo sapiens), sequence (P16473 whole entry, looked up): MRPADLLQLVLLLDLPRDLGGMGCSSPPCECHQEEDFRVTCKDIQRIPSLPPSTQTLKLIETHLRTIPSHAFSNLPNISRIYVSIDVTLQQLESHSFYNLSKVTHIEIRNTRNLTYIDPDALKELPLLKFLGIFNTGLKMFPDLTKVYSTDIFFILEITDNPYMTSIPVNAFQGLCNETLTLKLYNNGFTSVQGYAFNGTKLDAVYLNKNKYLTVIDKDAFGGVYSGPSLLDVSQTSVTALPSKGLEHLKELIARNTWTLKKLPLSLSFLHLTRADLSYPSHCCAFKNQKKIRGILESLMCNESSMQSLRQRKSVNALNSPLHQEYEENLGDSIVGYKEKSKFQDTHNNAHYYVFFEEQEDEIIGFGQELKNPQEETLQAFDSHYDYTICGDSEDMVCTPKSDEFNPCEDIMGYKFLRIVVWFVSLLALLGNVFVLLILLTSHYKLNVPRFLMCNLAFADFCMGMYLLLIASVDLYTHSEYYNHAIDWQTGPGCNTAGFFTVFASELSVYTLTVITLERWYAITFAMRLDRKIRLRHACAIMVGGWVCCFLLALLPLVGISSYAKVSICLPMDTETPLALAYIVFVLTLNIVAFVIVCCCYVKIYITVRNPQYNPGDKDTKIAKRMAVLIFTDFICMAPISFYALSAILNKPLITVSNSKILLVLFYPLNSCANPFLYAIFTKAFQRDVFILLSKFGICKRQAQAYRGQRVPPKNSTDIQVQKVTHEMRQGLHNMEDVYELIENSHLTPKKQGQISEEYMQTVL
Ferritin light chain (Equus caballus), sequence (P02791 2-175 limits assumed): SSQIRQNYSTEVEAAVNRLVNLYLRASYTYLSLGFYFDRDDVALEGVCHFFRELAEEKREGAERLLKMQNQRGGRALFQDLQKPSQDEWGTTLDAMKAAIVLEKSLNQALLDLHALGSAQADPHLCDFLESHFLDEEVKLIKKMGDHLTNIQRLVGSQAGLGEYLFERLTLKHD

COc1ccccc1NC(=O)Nc1nc(-c2cccnc2)nc2ccccc12
inactive: Potency [1] | Potency [2] | Potency [3] | Potency [4] | Potency [5] | Potency [6] | Potency [7] | outcome [8] | Potency [9] | Potency [10] | Potency [11] | Potency [12] | outcome [13] | outcome [14] | activation [15] 0.25% | outcome [16] | outcome [17] | Potency [18] | Potency [19] | Potency [20]
